Experimental data: PubChem BioAssay AID652039 (The Scripps Research Institute Molecular Screening Center, 2013)
Screen size: about 370,000 compounds; about 3,300 (0.89%) were called active. This excerpt belongs to a sample that is enriched for actives. Unmarked numbers belong to inactive results.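 How the source made its calls: active means activation above the mean of all tested compounds plus 3 SD, computed per campaign excluding outliers beyond control limits (cut at about 13% in these data); inactive means the rest.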

target: Kallikrein-7 (Homo sapiens) (UniProt P49862); assay: proKLK7 zymogen activators, primary screen, biochemical, fluorescence intensity (AID 652039); details: purified proKLK7, EDANS-DABCYL substrate fluorescence; at 7 µM; stronger effect = higher value
Sequence (P49862 whole entry, looked up): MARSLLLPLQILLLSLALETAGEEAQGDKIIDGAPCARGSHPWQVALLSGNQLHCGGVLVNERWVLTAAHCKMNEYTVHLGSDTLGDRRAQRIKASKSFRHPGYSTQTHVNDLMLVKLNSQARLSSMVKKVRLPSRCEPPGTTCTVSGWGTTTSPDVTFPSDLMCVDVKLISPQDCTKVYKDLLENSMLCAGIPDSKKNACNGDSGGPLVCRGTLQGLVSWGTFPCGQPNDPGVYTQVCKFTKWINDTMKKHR

With `CCOC(=O)c1c(N)n(CCN2CCOCC2)c2nc3ccccc3nc12` as the compound, how does the activation read?
The activation was 27.2% (active).

Which activation does the source give for `Cc1nc2ccc(N3CCN(C)CC3)cc2nc1C` here?
The activation was 83.6% (active).

`Brc1ccc2c(c1)CNCc1cnnn1-2` was tested. Which activation did it give?
The activation was 0.31%.

Which activation does the source give for `COc1cc(OC)cc(C(=O)NCCN2CCC3(CC2)C(=O)NCN3c2ccccc2)c1` here?
The activation was 0.06%.

How did the activation turn out when `O=C(OCCN1CCOCC1)C1(c2ccccc2)CCCC1` was run?
Its activation is 0.22%.

How did the activation turn out when `COP(=O)(Sc1ccccc1)C(Cc1ccccc1)NC(=O)OCc1ccccc1` (stereo not given) was run?
The activation was 0.08%.

With `COc1ccc2c(c1)[C@@]13CCCCC1[C@@H](C2)NCC3` (stereo not given in full) as the compound, how does the activation read?
Its activation is 0.08%.

`c1ccc2sc(C3CCCNC3)nc2c1` (stereo not given) was tested. Which activation did it give?
The activation was 0.61%.

`CCOc1ccc(-c2cc(C)[n+](CCN(CC)CC)c(-c3ccc(OCC)cc3)c2)cc1` was tested. Which activation did it give?
Its activation is 44.7% (active).

With `CCC(C)NC1(c2ccccc2)CCCCC1` (stereo not given) as the compound, how does the activation read?
The activation was 0.13%.

How did the activation turn out when `Cc1cc(OCc2cc(C(=O)O)oc2C)c2c3c(c(=O)oc2c1)CCCC3` was run?
The activation was 9.69%.

How did the activation turn out when `COc1ccccc1C1=NCc2nnc(CSC)n2-c2ccc(Cl)cc21` was run?
The activation was -0.06%.

`COc1cc(Cn2c(N)c(C(=O)NCc3ccco3)c3nc4ccccc4nc32)cc(OC)c1OC` was tested. Which activation did it give?
Its activation is -1.84%.

How did the activation turn out when `O=S(=O)(c1ccccc1)N1CCC2CCNC2C1` (stereo not given) was run?
The activation was -0.08%.

For `COc1cccc(-c2nc3ccc(N4CCN(C)CC4)cc3[nH]2)c1`, which activation is on record?
Its activation is 68.7% (active).

With `c1ccc(CCN2CCC3(CC2)OCCO3)cc1` as the compound, how does the activation read?
The activation was 0.24%.

How did the activation turn out when `COC(=O)COc1cc(C)cc2oc(=O)c3c(c12)CCCC3` was run?
The activation was 14.7% (active).

Which activation does the source give for `Cc1ccccc1CCC[C@@H](CC1CCCCC1)CN(C)C(=O)Oc1ccccc1` here?
The activation was 0.38%.

How did the activation turn out when `CS(=O)(=O)N1CCC2CCNC2C1` (stereo not given) was run?
The activation was -0.49%.

Which activation does the source give for `Clc1ccc([C@@H]2CC3CCC2N3)cn1` (stereo not given in full) here?
Its activation is 0.62%.

Which activation does the source give for `C[C@H]1CN([C@@H](C)CO)C(=O)CCCn2nncc2CO[C@H]1CN(C)C(=O)Oc1ccccc1` here?
The activation was -0.02%.

For `CCN(CC)C(=O)[C@@H]1C=C2c3cccc4[nH]c(Br)c(c34)C[C@H]2N(C)C1`, which activation is on record?
Its activation is -1.09%.

How did the activation turn out when `COc1ccc(C(=O)CC2C(=O)N(C)C(=O)N(C)C2=O)cc1` was run?
The activation was -0.07%.

How did the activation turn out when `Cc1cc(N2CCNC[C@@H]2C)ccc1N1CC[C@H](O)C1` was run?
Its activation is 1.32%.

With `COc1ccc(-c2nn(CCC#N)cc2C(=O)O)cc1` as the compound, how does the activation read?
Its activation is -0.57%.
